Compound activity: PubChem BioAssay, several laboratories
MITF act: MITF TRPM1 promoter activation in melanoma cells; SK-MEL-5 TRPM1-promoter luciferase, 24 h; % of positive control, neutral wells = 0; activation, % at 12.5 µM; 0.75% of 300,000 active; AID 588334;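 active = mean activation of at least 80% with every replicate also reaching 80%; inconclusive = mean reaches 80% but some replicate falls short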
Wnt bcat act: activates Wnt/beta-catenin signaling in a reporter cell assay; activator, plate reader; activation, % at 9.35 µM; 1.2% of 300,000 active; in the data active = activation above about 30%, passing the limit was not always enough; inconclusive = no clear call, values can overlap the other calls
esBAF inh: SWI/SNF esBAF complex inhibition | mouse ES cells, Bmi1-luciferase knock-in reporter, 24 h; 100% = twice the neutral-well signal | reporter increase, % at 12.5 µM | 2% of 350,000 active; in the data active = activation above about 40%; inconclusive = no clear call, values can overlap the other calls;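 note: a rise in the Bmi1 reporter signal indicates esBAF inhibition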
FXN GAA850 act: frataxin GAA850 promoter activation | 0.56% of 360,000 active | activation, % at 6 µM | HEK293 lucGAA850 FXN promoter luciferase reporter, 24 h; percent of 10 µM SAHA response;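 active = activation above the average of all compounds screened plus 3 SD, cutoff fixed separately per campaign, cut at about 7.5% in these data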
Hits are given with their value; . = inactive; ? = inconclusive; / = no result given. A selection: hits, their analogues and other compounds. The true share with any hit is near 2.8%.

SMILES	MITF act	Wnt bcat act	esBAF inh	FXN GAA850 act
C[C@H](CO)N1C[C@H](C)[C@H](CN(C)S(=O)(=O)c2cccs2)Oc2ccc(NS(C)(=O)=O)cc2C1=O	/	/	.	/
CCCSc1nc(N)nc(-c2cccs2)c1C#N	.	/	47.7	.
O=C(C[C@@H]1CC[C@H]2[C@@H](COC[C@@H](O)CN2C(=O)c2ccccc2F)O1)NCc1ccc(Cl)cc1	/	/	.	/
O=c1cc(/C=C/c2ccccc2)oc2ccccc12	.	/	59.0	.
CCCn1c(O)c(C=Nc2ccccc2)sc1=S	.	.	80.6	.
CSc1nc2sc3c(c2c(=O)n1C)CCC3	.	.	.	.
CC(=O)c1cnc2cc(-c3ccccc3)nn2c1C	.	/	?	.
C[C@@H]1CN([C@H](C)CO)C(=O)Cc2cc(NC(=O)c3ccncc3)ccc2O[C@H]1CN(C)C(=O)Nc1ccccc1	/	/	.	/
Cc1cccc(NC(=O)C[C@H]2CC[C@H]3[C@@H](COc4ccc(NC(=O)C5CCC5)cc4C(=O)N3C)O2)c1	/	/	.	/
Cc1cccc(C(=O)NNC(=O)c2ccc(O)cc2)c1	/	.	.	.
COc1cccc(CNC(=O)C[C@H]2CC[C@H](NC(C)=O)[C@H](CO)O2)c1	/	/	.	/
C/C(=N\Nc1ccc(C(=O)O)cc1)c1ccc2c(c1)Nc1ccccc1S2	124.5	.	51.7	.
Cc1ccc(S(=O)(=O)Nc2ccc3c(c2)C(=O)N([C@@H](C)CO)C[C@H](C)[C@H](CN(C)S(=O)(=O)c2cccs2)O3)cc1	/	/	.	/
Cc1ccc(NC(=O)C(C)N2C(=O)c3ccccc3S2(=O)=O)cc1Cl (centres undefined)	.	.	/	.
O=C([C@H]1[C@H](CO)[C@H]2Cn3c(ccc(-c4cccnc4)c3=O)[C@@H]1N2Cc1ccncc1)N1CCOCC1	/	/	.	/
COc1cc(C(=O)OCC(=O)c2c[nH]c3ccccc23)ccc1OCC(=O)N1CCOCC1	.	.	.	.
Clc1ccccc1NN=Cc1ccccn1	/	60	/	.
Cc1ccc(S(=O)(=O)N(C)C[C@@H]2OCCCC[C@H](C)Oc3ccc(NC(=O)Nc4ccc5c(c4)OCO5)cc3C(=O)N([C@H](C)CO)C[C@H]2C)cc1	/	/	.	/
O=C(N[C@H]1CC[C@H](CCNS(=O)(=O)c2ccc(Cl)cc2)O[C@H]1CO)c1cccnc1	/	/	.	/
C[C@@H]1CN([C@@H](C)CO)C(=O)c2cc(NC(=O)Nc3ccccc3)ccc2O[C@@H](C)CCCCO[C@@H]1CN(C)S(=O)(=O)c1ccc(Cl)cc1	/	/	.	/
Cc1ccc(C(=O)CC(=O)c2ccccc2C)c(O)c1	.	.	62	.
CCOC(=O)c1sc(NC(=O)c2sccc2C)cc1C	/	58.7	.	.
CCc1cccc2c(C(=O)CN3C(=O)NC4(CCCCCC4)C3=O)c[nH]c12	101.9	.	.	.
C[C@H]1CN([C@@H](C)CO)C(=O)c2cc(C#Cc3ccccc3F)cnc2O[C@H]1CN(C)C(=O)Cc1ccccc1	/	/	.	/
COc1ccc(-c2nnc(-c3ccc(C)cc3)o2)cc1	.	35.4	.	.
SMILES	MITF act	Wnt bcat act	esBAF inh	FXN GAA850 act
CC(C)(C)C(=O)Nc1nc2cc3c(cc2s1)OCO3	?	42	.	.
Nn1c(Cc2ccccc2)nc2ccccc2c1=O	.	.	.	.
CN1CCN(Cc2cc(Cl)c3cccnc3c2OC(=O)c2cccs2)CC1	.	62.0	/	.
c1ccc(C2Nc3ccccc3-c3nc4ccccc4n32)nc1 (centres undefined)	.	37	/	.
COc1cccc(-c2noc(CCC(=O)N3CCN(c4cc(C)ccc4C)CC3)n2)c1	.	.	.	.
COc1ccc(S(=O)(=O)N[C@H]2CC[C@@H](CCNC(=O)CN3CCOCC3)O[C@H]2CO)cc1	/	/	.	/
C[C@@H]1CN([C@@H](C)CO)C(=O)c2cc(NS(=O)(=O)c3ccc(F)cc3)ccc2O[C@@H](C)CCCCO[C@H]1CN(C)C(=O)c1ccccc1	/	/	.	/
C[C@H](CO)N1C[C@H](C)[C@@H](CN(C)C(=O)Nc2ccc(F)cc2)OCCCC[C@H](C)Oc2ccc(NC(=O)Nc3ccc4c(c3)OCO4)cc2C1=O	/	/	50.5	/
CSc1ccccc1NC(=O)COc1ccc(Cl)cc1Cl	.	/	47	.
CN(Cc1ccc2c(c1)OCCO2)C(=O)CN1C(=O)NC2(CCCCC2)C1=O	.	.	.	.
CC(=O)c1sc(NC(=O)COc2ccc(Cl)cc2Cl)nc1C	.	.	45	.
Fc1cc(F)c2nc(N3CCCCC3)sc2c1	.	.	66.2	.
C[C@@H]1CN([C@@H](C)CO)C(=O)c2c(c3ccccc3n2C)-c2ccccc2CO[C@H]1CN(C)CC1CC1	/	/	.	/
COc1ccc(-c2coc3cc(O)ccc3c2=O)cc1	.	47	.	.
CO[C@@H]1CN(C)C(=O)c2ccc(NC(=O)NC(C)C)cc2OC[C@H](C)N(Cc2ccccc2)C[C@H]1C	/	/	.	/
Cc1ccc(Cc2cnc(NC(=O)c3cccs3)s2)cc1	.	/	72	.
COc1ccc(S(=O)(=O)N[C@H]2CC[C@H](CC(=O)N3CCC(Cc4ccccc4)CC3)O[C@@H]2CO)cc1	/	/	.	/
CCc1ccc(C(=O)c2cncc(Br)c2)cc1	.	.	46	.
CCSc1nnc(NC(=O)C(C)(C)C)s1	.	.	51	.
CCN1CCN(c2ncnc3c2cnn3-c2ccccc2)CC1	86.9	.	.	.
COc1ccc(C(=O)OCC(=O)c2c[nH]c3ccccc23)cc1OC	.	.	51.7	.
Cc1ccc(NC(=O)CC(=O)c2ccccc2)cc1C	144.2	.	75.4	.
COc1cc(SC)ccc1C(=O)Nc1ccccc1C#N	.	.	43	.
Cc1noc(C)c1NC(=O)Nc1cccc2c1O[C@@H](CN(C)C)[C@H](C)CN([C@@H](C)CO)C2=O	/	/	.	/
COc1ccc(-c2coc3cc(OC)cc(OC)c3c2=O)cc1	.	.	63	.
SMILES	MITF act	Wnt bcat act	esBAF inh	FXN GAA850 act
O=C1NC(=O)C(=Cc2ccc(Cl)cc2Cl)S1	.	39	/	.
c1cncc(Nc2nc(-c3cccs3)cs2)c1	.	.	68.7	.
C[C@@H]1CN([C@@H](C)CO)C(=O)c2cc(NC(=O)Nc3ccc4c(c3)OCO4)ccc2O[C@H]1CN(C)C	/	/	.	/
C[C@@H]1CCCCO[C@@H](CN(C)S(C)(=O)=O)[C@@H](C)CN([C@@H](C)CO)C(=O)c2cc(N(C)C)ccc2O1	/	/	.	/
CC(C)N1CC2(CC(c3ccccc3F)=NO2)CN1C(=O)c1ccco1 (centres undefined)	/	.	57.2	.
Cc1nc2nc(-c3cccs3)[nH]c2cc1Br	/	65.7	.	.
CCc1ccc(NC(=O)c2sc3nc4n(c(=O)c3c2C)CCC4)cc1	.	.	43.6	.
CCNC(=O)C[C@@H]1CC[C@H]2[C@@H](COC[C@H](O)CN2C(=O)Nc2cccc(OC)c2)O1	/	/	.	/
CCCOc1ccc(N2C(=O)CC(N3CCN(C(=O)c4ccco4)CC3)C2=O)cc1 (centres undefined)	/	/	.	.
Cn1cc(C=O)c(-c2ccc3c(c2)OCCCO3)n1	.	.	.	.
Fc1ccc(NC(=S)Nc2nccs2)cc1	.	.	/	.
CC(C)COC(=S)Nc1ccccc1	.	/	59	.
O=C(NCC1CC1)[C@@H]1[C@@H](CO)[C@@H]2Cn3c(ccc(-c4ccccc4)c3=O)[C@H]1N2CC1CC1	/	/	.	/
CCCc1cc(C(=O)NCCc2ccccc2)no1	/	.	50	.
O=C(Nc1ccc(Cl)cc1)Nc1cccc2nsnc12	.	?	91.3	.
